Hit rate of the full screen: of about 2,100 compounds, about 760 (36%) were called active. Not all results are given here. Values without a mark were called inactive.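 How the source made its calls: active means thallium-flux fluorescence traces judged by eye to show enhanced or reduced glutamate response, manual score 1 or -1, so both directions (some results past the limit were not filed as active); inactive means the rest, including fluorescent or raised-baseline compounds.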
Experiment: thallium influx changes without GIRK channels – cell-based, HEK-293 rmGlu8, no GIRK, thallium flux, counter-screen for GIRK activator project, confirmation (AID 623868);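 further: extra codes mark interference with 3 for fluorescent and 4 for baseline rise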
Conditions: thallium flux fluorescence, at 10 µM, actives lie on both sides, codes: 1 enhancer, -1 blocker, 0 none, thallium stimulus containing EC20 glutamate

SMILES	manual score
Cc1ccc(OC(=S)Nc2ccccc2)c(C)c1	0
Cc1cccc(/C=C/C(=O)c2cc(Br)ccc(=O)c2O)c1	1 (active)
Cc1ccc(NC(=S)N=Nc2c(O)n(C)c3ccc(S(=O)(=O)N4CCOCC4)cc23)cc1	1 (active)
O=C(CSc1nc(CCC2CCCC2)nc2ccccc12)NCc1ccc2c(c1)OCO2	0.5
CCCCCNc1nc(-c2ccccc2)cs1	0
O=c1c2ccc(Cl)cc2nc(-c2cccc(C(F)(F)F)c2)n1O	1 (active)
O=[n+]1c2c(n([O-])c3cc(F)c(N4CCCC4)cc31)CCCC2	3
CCCC1COC(Cn2cncn2)(c2ccc(C)cc2)O1 (configuration not stated)	0
Cc1ccc2c(c1)NC(=O)CC(c1ccccc1)=N2	0
COC(=O)C(C)N(C(=O)c1cccc2ccccc12)c1c(C)cccc1C (configuration not stated)	-1 (active)
Cc1oc(-c2cccc(Cl)c2)nc1CN1CCC(C(=O)NCc2ccco2)CC1	0
CCCCCn1c(NCc2ccco2)nc2ccccc21	0
O=C(Nc1nc(=O)c2ccccc2s1)c1ccc(Cl)cc1	1 (active)
COc1ccccc1/C=C/C=N\N1CCN(Cc2ccccc2Cl)CC1	0
O=C(CN1CCOCC1)Nc1ccc(C2CCCCC2)cc1	0
Cc1ccccc1C(=O)NNC(=O)C(=O)Nc1cccc(Cl)c1C	1 (active)
Cc1cc(C)n(CC(=O)O)n1	0
Clc1ccc(OCCn2ccnc2)c(Cl)c1	0
O=c1oc(-c2ccc(Br)o2)nc2ccccc12	0
Cc1ccc(/C=N/NC(=S)N2CCOCC2)cc1	1 (active)
CCc1cc(C(=O)NNC(=S)Nc2cc(C)ccc2C)cs1	1 (active)
Cc1ccnc(NC(=S)NC(=O)/C=C/c2ccco2)c1	0

SMILES	manual score
COc1cc(/C=C2/C(=O)N=C(N)N2C)cc(OC)c1OC	0
O=C1CS/C(=N\C(=O)N2c3ccccc3Sc3ccccc32)N1	0
O=C(N/N=C\c1ccc(Cl)s1)c1cccs1	1 (active)
O=C(O)CCCCCNc1nc2ncn(Cc3ccccc3)c2c(=O)[nH]1	0
CSc1nc(-c2ccccc2)[nH]c(=S)c1C(C)=O	1 (active)
CCOC(=O)c1c(C)[nH]c(C(=O)COC(=O)CNC(=O)c2ccc(Cl)cc2)c1C	0
CCOc1cc(/C=N/NC(=O)CNc2cccc(C)c2)ccc1OC(=O)c1ccccc1	0
CSc1cccc(NC(=O)COc2ccccc2)c1	0
Cc1cc(C)c2nc(SC(C)C(=O)NCC(=O)Nc3ccc(F)c(F)c3F)cc(C)c2c1 (configuration not stated)	1 (active)
CCOC(=O)C1=C(C)NC(=O)NC1c1ccc(Br)o1 (configuration not stated)	0
S=C(Nc1ccc(Cl)cc1Cl)Nc1ccccc1Oc1ccccc1	1 (active)
COc1ccc(Nc2nc(C)cc(C)c2C#N)cc1OC	0
N[C@@H](Cc1ccccc1)c1nnc(SCc2ccccc2F)o1	0
CC(C)(C)C(=O)NC(=S)NNC(=O)c1sc2ccccc2c1Cl	1 (active)
Nc1c(-c2ccccc2)cnn1-c1ccc(C(=O)O)cc1	0
O=C1OC2(CCCCC2)OC(=O)C1=CNc1nc2ccccc2s1	1 (active)
O=C(Nc1ccc(F)c(F)c1)NC1CCCCC1	0
CCC(=O)N1c2ccc(C)cc2C2=NNC(=S)NC21O (configuration not stated)	1 (active)
CCOc1ccc(-n2c(SCc3nc(-c4cccs4)no3)nnc2-c2ccncc2)cc1	0
O=C(NCc1ccccc1)c1ccc2c(=O)n(CCCN3CCCC3=O)c(=S)[nH]c2c1	0
CC(C)Oc1cccc(C(=O)NC(=S)Nc2ccccc2)c1	1 (active)
Cc1cccc2sc(NC(=O)Cn3cccc3)nc12	1 (active)

SMILES	manual score
Cc1nc(/N=C(\N)NC(=O)c2ccccc2)nc2ccccc12	0
Cc1ccc(NC(=O)Cc2c(Cl)cccc2Cl)cc1S(=O)(=O)N(C)C	0
O=C(Nc1nc2ccccc2s1)c1cc(-c2ccccc2)nn1-c1ccccc1	0
Clc1cccc(CSc2nc3ccncc3[nH]2)c1	0
CN(C)c1nc(OCCNC(=O)COc2ccc(Cl)cc2Cl)nc(N2CCOCC2)n1	0
CCn1c(-c2cc3ccccc3cc2O)n[nH]c1=S	0
O=C(Nc1ccc(SC(F)F)cc1)C12CCC(CC1)C2	0
C=CCN(CC=C)C(=S)NC(=O)c1ccc([N+](=O)[O-])cc1	1 (active)
Cc1ccc(NC(=O)c2cc(NC(=O)CCC(=O)O)ccc2N2CCCCC2)cc1	0
CC(C)N(C(=O)CSc1ncnc2sc(-c3ccccc3)cc12)C(C)C	1 (active)
CCOC(=O)c1cc(-c2ccc(Cl)cc2)nc2c1c(C)nn2CCC#N	0
CCOc1ccc(N2C(=O)/C(=C/c3cc(OC)c(OC)c(OC)c3)N(CC(=O)OC)C2=S)cc1	0
O=C(CN1CCN(Cc2ccccc2)CC1)Nc1cccc(C(F)(F)F)c1	0
CC(C)CCOP(=O)(c1ccc(N(C)C)cc1)C(O)c1ccccn1 (configuration not stated)	0
Cc1cc(C)nc(Sc2ncnc3sc4c(c23)CCC4)n1	1 (active)
Cc1cc(C(F)(F)F)c2c(=O)[nH]c(=O)n(Cc3ccccc3)c2n1	0
CCCCc1cc(=O)oc2cc(C)cc(O)c12	-0.5
Fc1cccc2sc(Nc3nc4ccccc4s3)nc12	0
O=C(NC(=S)Nc1cccc(Cl)c1N1CCCC1)c1ccc(-c2cccc([N+](=O)[O-])c2)o1	0
O=C(O)CC/C(=C\c1cc([N+](=O)[O-])ccc1Cl)c1nc2ccccc2s1	-1 (active)
CSCSC1=C(C#N)C(c2ccccc2Cl)C(C(C)=O)=C(C)N1 (configuration not stated)	-1 (active)
N#CC1=C(N)Oc2n[nH]c(-c3cccs3)c2C1c1ccoc1 (configuration not stated)	0

SMILES	manual score
O=C(NC(=S)NCc1ccc(-c2nc3ccccc3s2)cc1)c1ccco1	1 (active)
O=C(Nc1nnc(-c2cccs2)o1)c1cccc(C(F)(F)F)c1	1 (active)
CC(=O)c1c(C)[nH]c(C(=O)COc2cc(C)cc(C)c2)c1C	0
Cc1cc(NC(=O)c2ccco2)ccc1NC(=O)Cc1cccs1	0
CCN(C(=O)COc1cc(=O)n(CC)c2ccccc12)c1cc(Cl)ccc1OC	0
Cc1ccc(C(=O)Nc2cnc3ccccn3c2=O)cc1	0
CC(C)C(=O)OCC(=O)Nc1ccc(N=Nc2ccccc2)cc1	0
CCOC(=O)C(C(=O)OCC)c1cc(Br)c2noc3c2c1C(=O)c1ccccc1-3	3
Cc1ccccc1NC(=S)NNC(=O)c1csc2c1CCC(C)C2 (configuration not stated)	1 (active)
O=C(NC(=S)Nc1ccc2oc(-c3cccnc3)nc2c1)c1cccc(Cl)c1	0
Cc1cc(C)nc(N(C#N)Cc2ccc(Br)cc2)n1	0
S=C(N/N=C/c1ccc(Cl)cc1)N1CCOCC1	1 (active)
COc1cc(/C=C2\SC(=S)NC2=O)ccc1OS(=O)(=O)c1ccccc1	1 (active)
CCOc1ccc(-c2nc(-c3ccncc3)no2)cc1OCC	0
COc1ccc(N(CC(=O)NCCSc2ccccn2)S(C)(=O)=O)cc1Cl	0
O=C(NC(=S)N1CCCc2ccccc21)c1ccccc1	1 (active)
COCCN=c1scc(-c2cccs2)n1/N=C/c1ccc(O)c(O)c1O	0
O=C(Nc1nc(-c2cc3ccccc3oc2=O)cs1)c1ccc(Br)o1	0
CCOc1cccc(C(=O)NC(=S)Nc2ccccc2)c1	0
CC(Cc1cccs1)NC(=O)Nc1ccc(Cl)cc1 (configuration not stated)	0
CC(C)(C)c1ccc(C(=O)NC(=S)Nn2cnnc2)cc1	0
O=[N+]([O-])c1ccc(/C=N/NC(=S)Nc2ccccc2F)o1	1 (active)

SMILES	manual score
CCOC(=O)c1ccc(N2C(=O)C(O)=C(C(C)=O)C2c2ccccc2)cc1 (configuration not stated)	-0.5
O=C(CNC(=S)NC(=O)c1ccco1)c1ccccc1	1 (active)
Cc1cccc(CSc2cccc3cccnc23)c1	1 (active)
CCOc1ccc(-c2nnc(NC(=O)CCCOc3cccc(C)c3)o2)cc1	0
Cc1ccc(-c2nnn(CC(=O)NC3CC4CCC3C4)n2)cc1 (configuration not stated)	0
Fc1ccccc1NC(=S)N/N=C/c1ccccc1Br	1 (active)
COc1cccc2sc(Nc3nc(-c4ccccn4)cs3)nc12	1 (active)
CCCC(c1c(C)n(C)n(-c2ccccc2)c1=O)c1c(C)n(C)n(-c2ccccc2)c1=O	0
COc1cccc(C(=O)NC(=S)N2CCN(c3ccc(C(F)(F)F)cc3[N+](=O)[O-])CC2)c1	1 (active)
CN=C1SC(C(=O)O)CC(=O)N1C (configuration not stated)	0
CCN(CC)c1ccc2cc(-c3nnc(-c4ccccc4)o3)c(=O)oc2c1	3
Cc1cccc(-c2nc(CN3CCCC(C(=O)NC4CCCCC4)C3)c(C)o2)c1 (configuration not stated)	0
c1ccc(-c2nnc3ccc(N4CCCC4)nn23)cc1	-1 (active)
C/C(CC(=O)NC(C)C)=N\NC(=O)COc1cc(C)c(Br)cc1Br	0
Cc1cc(N2CCOCC2)n2nc(C)c(-c3ccccc3)c2n1	0
CN1CCN(c2ccccc2NS(=O)(=O)c2ccc3c(c2)CCN3C(=O)C2CCC2)CC1	0
COc1cc(OC)cc(-c2nnc(Nc3nc4c(F)cccc4s3)o2)c1	1 (active)
CC(C)Cn1cnc2sc3c(c2c1=N)CCCC3	0
CCn1c(SCc2nc(-c3ccccc3)no2)nc2ccccc21	0

— PubChem BioAssay AID623868 (Vanderbilt High Throughput Screening Facility, 2012)
